Assay outcomes (PubChem BioAssay)
Rows were chosen to be rich in hits. Some 2.8% of all compounds tested hit in one or more screens of this group.
GPR32 ag: qHTS for Agonists of Human Resolvin D1 Receptor DRV1. Probable G-protein coupled receptor 32 (Homo sapiens), O75388. 2.5% of 48,000 active. activation, % at 76.9 µM. AID 1346428, 2018. CHO-K1 GPR32 beta-arrestin PathHunter luminescence, 90 min; zero percent set by DMSO-only wells;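 active = activation of at least 60% and not above a set upper limit, about 1 call in 100 departs from these limits; inconclusive = activation of 40% to 60%, or above that upper limit; inactive = activation under 40%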; also: 0% is about no effect
Target sequence (O75388 whole entry, looked up): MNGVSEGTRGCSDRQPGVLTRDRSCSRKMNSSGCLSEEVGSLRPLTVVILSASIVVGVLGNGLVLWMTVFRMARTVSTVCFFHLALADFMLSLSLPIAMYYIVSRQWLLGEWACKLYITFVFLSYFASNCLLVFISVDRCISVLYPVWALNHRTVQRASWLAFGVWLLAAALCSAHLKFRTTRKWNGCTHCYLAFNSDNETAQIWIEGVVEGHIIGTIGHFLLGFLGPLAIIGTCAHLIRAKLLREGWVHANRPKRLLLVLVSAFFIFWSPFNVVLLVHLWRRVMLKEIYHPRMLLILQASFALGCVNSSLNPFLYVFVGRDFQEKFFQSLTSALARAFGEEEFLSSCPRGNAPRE
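Readings come from a cell-based beta-arrestin complementation format: CHO-K1 GPR32 stable cells (2,500/well) treated 90 min with compounds, then beta-Gal substrate added for 1 h before chemiluminescence imaging.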
B2AR arrestin ag: qHTS assay of beta-arrestin-biased ligands of beta2-adrenergic receptor: NCGC Sytravon Library Screen; HTLA Tango cells, beta-arrestin recruitment, luciferase luminescence, 18 h; Potency, µM (doses to about 46.1 µM), most hits filed as activators; 44,000 tested, under 10 active;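 also: potency is read from the fitted curve at half-maximal effect; 0% = DMSO and full agonism = EC100 isoproterenol or metaproterenol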
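First, Tango cells carrying beta2-AR and beta-arrestin fusions received compound up to 46 microM. After 18 hr at 37 degrees C, luciferase substrate was added for 15 minutes, then luminescence gave %Activity for curve fitting.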
TSG101-PTAP inh: qHTS Validation Assay for Inhibitors of HIV-1 Budding by Blocking the Interaction of PTAP/TSG101: Sytravon Library Screen. Fluorescence polarization, FITC-PTAP peptide/Tsg101, 20 min. Potency, µM (highest dose often 115 µM), usual class: inhibitors. 44,000 tested, under 10 active; also: potency is read from the fitted curve at half-maximal effect; 0% is about no effect
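Fluorescence polarization binding of Tsg101 binding domain (10 uM final) to FITC-labeled PTAP-motif peptide (50 nM final) in HEPES pH 7.5/NaCl/Tween 20/EDTA/TCEP buffer; 20 min at r.t. Actives by curve class, <25 µM, efficacy <60% inhibition.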
GALK inhibitor: qHTS Assay for Inhibitors of Human Galactokinase (GALK): NCGC Sytravon Library Screen; P51570; recombinant GALK, Kinase-Glo ATP luminescence, 1 h; Potency, µM (doses to about 57.5 µM), for inactives: at the top dose activity, negative = inhibition, usual class: inhibitors; 44,000 tested, under 10 active; AID 1347072, 2019;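 also: plate controls were full GALK reaction for no effect and reaction lacking GALK for full effect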
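Reactions with and without enzyme served as controls. GALK at 5 nM phosphorylates 100 uM galactose using 35 uM ATP (HEPES pH 8.0, Mg2+) for 1 h at RT, with luminescence read 10 min after adding Kinase-Glo Plus.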
GALC G270D up: A Novel Cell-Based Assay to Identify Small Molecules for B -Galactocerebrosidase. 145M-Twi-hGALC-G270D cells (Twitcher mouse brain line with human GALC G270D), HMU-beta-Gal fluorescence, 48 h. P54803. AID 1159614, 2016. 0.1% of 45,000 active. Potency, µM (top dose mostly 57.5 µM), most hits filed as activators; also: potency is read from the fitted curve at half-maximal effect; 0% is about no effect; nearly all actives have a fitted effect of over 65% in size
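Live 145M-Twi cells (Twitcher mouse brain-derived, GALC-null) stably expressing human GALC-G270D, with a wild-type GALC line, were compound-treated. Residual GALC activity was then read as fluorescence from 0.1 mM final HMU-β-gal at pH 5.2; higher signal means activation.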
FH mod: Identification of activators of human fumarate hydratase by quantitative high-throughput screening; FH coupled MDH/diaphorase resazurin fluorescence, 15 min; Potency, µM (doses to about 79.9 µM), without a hit: at the highest dose activity change, negative = inhibition, usual class: inhibitors; 0.22% of 54,000 active; AID 1347055, 2019; also: potency is read from the fitted curve at half-maximal effect; % is scaled to controls: 0 for no effect and ±100 for the full control effect; the screen sought activators but most active calls are inhibition curves; nearly all actives have a fitted effect of over 45% in size
The depositor's hits bear a star; i = inactive; ? = inconclusive; / = not tested or not shown; [ ] = dose if it differs, or a comment. Unless noted, calls follow the shape of the dose curve; as a rule, active = well fitted curve in the direction sought with a large enough effect; inconclusive = small, poorly fitted or top-dose-only effect, or another doubt; inactive = no such curve, though single readings can be large; an effect the other way counts as inactive or inconclusive.

SMILES	GPR32 ag	B2AR arrestin ag	TSG101-PTAP inh	GALK inhibitor	GALC G270D up	FH mod
Cc1ccc(-n2ccnc(NCCc3ccc(S(N)(=O)=O)cc3)c2=O)cc1C	95*	i	i	-4%	i	8%
COCCCn1c(SCc2ccccc2F)nc2c(sc3ccccc32)c1=O	2	i	i	0%	32µM*	-29%
CC1(C)CCCC2(C)C1CC(=O)C13CC(CCC12)C(O)(CO)C3 (centres undefined)	/	/	/	/	/	-1%[53.3 µM]
COc1cc(CNCCSc2nnnn2C)cc(Cl)c1OCc1ccccc1	89*	i	i	-1%	i	-5%
CC(C)(C)c1ccc(OCC(=O)Nc2ccc(S(=O)(=O)Nc3ncccn3)cc2)cc1	79*	i	i	-2%	i	-13%
Cc1c[nH]c(/C=C2\C(=O)Nc3ccccc32)c1CCC(=O)O	/	/	/	/	/	-19%
CC(O)(CC(=O)O)CC(=O)OCc1ccc(O[C@@H]2O[C@H](CO)[C@@H](O)[C@H](O)[C@H]2O)cc1 (some centres undefined)	/	/	/	/	/	-1%[53.3 µM]
O=C(CC(c1ccccc1)c1cc(Br)ccc1O)NCC1(c2ccccc2)CCCC1 (centres undefined)	108*	i	i	3%	/	/
CCc1ccccc1Nc1ncnc2c1cnn2-c1ccc(C)cc1C	?	i	i	3%	i	-16%
Cc1cc(Nc2cccc(Cl)c2)nc2ccc(NC(=O)c3cccnc3)cc12	60*	i	i	-9%	i	?
COc1ccc(CCN2CCC(Nc3nc4ccccc4n3Cc3ccc(F)cc3)CC2)cc1	95*	/	/	/	i	-9%[53.3 µM]
O=C(NCCc1csc(-c2cccc(F)c2)n1)c1ccc(Br)o1	94*	i	i	-2%	i	-11%
CN(C)Cc1cccc(N=C(c2ccccc2)c2c(O)[nH]c3cc(C(N)=O)ccc23)c1	/	/	/	/	/	-7%
CC1CCN(S(=O)(=O)c2nnc(NC(=O)c3cccc(Cl)c3)s2)CC1	69*	i	i	-1%	i	-2%
COc1ccc(Cn2c(C(=O)O)c(CNCc3cccs3)c3ccc(C)cc32)cc1	?	i	i	1%	i	-12%
Cc1ccc2c(CNCc3cccs3)c(C(=O)O)n(Cc3ccc(F)cc3)c2c1	92*	i	i	-2%	i	?
CC(C)(C)c1ccc(-c2nc3c(N4CCN(Cc5ccc6nccnc6c5)CC4)cccc3[nH]2)cc1	/	/	/	/	/	-18%
CC1OC2OC(=O)C3(C)CC4=C(CO)C5=C(CC(=O)C4(C)C(C1=O)C23)C(C)(C)OC(=O)C5 (centres undefined)	/	/	/	/	/	8%[53.3 µM]
Cc1ccc(Cl)c2sc(N3CCN(C(=O)C4CC4)CC3)nc12	73*	i	i	1%	i	-16%
CCc1c(C)nc2nncn2c1NCc1ccccc1	-22	i	i	0%	i	1%
CC(C)=CCC/C(C)=C/CO[C@@H]1O[C@H](CO[C@@H]2O[C@@H](CO)[C@H](O)[C@H]2O)[C@@H](O)[C@H](O)[C@H]1O	/	/	/	/	/	-1%[53.3 µM]
COc1ccc(-c2noc(CNC(=O)c3ccc(OC)cc3OC)n2)cc1	-5	i	i	2%	i	-19%
O=c1cc(-c2ccccc2)c2ccc3c(c2o1)CN(Cc1ccccc1)CO3	-13	i	i	0%	i	2%
COc1cccc(OCc2cc(=O)n3c(-c4ccccc4)csc3n2)c1	121*	?	i	-8%	i	0%
O=C(Cn1c(=O)oc2cc(S(=O)(=O)N3CCCC3)ccc21)NCc1ccc(Cl)cc1	?	i	i	-4%	i	4%
SMILES	GPR32 ag	B2AR arrestin ag	TSG101-PTAP inh	GALK inhibitor	GALC G270D up	FH mod
Cc1nc(C#Cc2ccnc(Cl)c2)c(C)n1-c1ccc(OC(F)(F)F)cc1	/	/	/	/	/	-14%
O=C1c2ccccc2-[n+]2ccc3c([nH]c4ccccc43)c21	/	/	/	/	/	6.9µM*
CC(C)(C)CC(C)(C)c1ccc(OCC(=O)Nc2ccc(S(=O)(=O)Nc3ncccn3)cc2)cc1	-3	i	i	0%	i	-4%
Clc1cccc(-n2ncc3c(NCCCN4CCOCC4)ncnc32)c1	85*	i	i	2%	i	-5%
O=C1NC(=O)/C(=C/c2ccc(-c3ccc(F)cc3O)o2)S1	62*	/	/	/	/	?
O=C(CCc1ccccc1)c1c(O)c([C@@H]2O[C@H](CO)[C@@H](O)[C@H](O)[C@H]2O)c(O)c([C@@H]2O[C@H](CO)[C@@H](O)[C@H](O)[C@H]2O)c1O	/	/	/	/	/	1%[20.6 µM]
Cc1cccc(C)c1Nc1c(-c2ccccc2Cl)nc2cnccn12	11	i	i	-3%	22µM*	-4%
C=C(CC)C(=O)c1ccc(OCC(=O)O)c(Cl)c1Cl	90*	/	/	/	i	-6%[53.3 µM]
CCCCCC=CCC=CCCCCCCCC(=O)OCC	63*	/	/	/	i	-13%[53.3 µM]
O=C1Nc2ccccc2C(O)(c2ccccc2)C1O (centres undefined)	/	/	/	/	/	3%
COC(=O)[C@H](c1ccccc1Cl)N1CCC2SC(=O)C=C2C1 (some centres undefined)	/	/	/	/	/	0%
COc1ccc(C(=O)NCCc2csc(-c3ccc(Cl)cc3)n2)cc1	87*	i	i	-2%	i	?
CCOc1ccc(S(=O)(=O)N2CCC(n3c(C)nc4cccnc43)CC2)cc1	76*	i	i	-2%	i	-12%
COc1ccc(CCNc2ncnc3c2cnn3-c2cccc(Cl)c2)cc1	114*	i	i	3%	i	-1%
